Bioassay records deposited in PubChem BioAssay by National Center for Advancing Translational Sciences (NCATS).
Shiga inhibitor – Shiga toxin inhibition; Vero cells, Shiga toxin protein synthesis inhibition reporter; inhibition, % at 38.7 µM; 9.2% of 290,000 active; AID 2315; in the data active means inhibition mostly above about 28%, no sharp cut-off; inactive means mostly below about 43%
Pf growth 48h – P. falciparum growth inhibition at 48 hours (one generation). Potency, µM (top dose mostly 28.7 µM), hits mostly inhibitors. P. falciparum luciferase growth in erythrocytes, 48 h. 5.9% of 310,000 active
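Luminescence readout; reporter = integrated firefly luciferase in P. falciparum. RBC culture at 2% hematocrit, 0.1% parasitemia final, 37 C/5% CO2; decreased signal taken as growth inhibition.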
Cycloheximide cs – counter-screen hit for Shiga toxin inhibitors, cycloheximide | max response, % | cell reporter, cycloheximide protein synthesis inhibition counterscreen | 12% of 300,000 active | AID 2314; in the data active means max response mostly above about 13%, no sharp cut-off; inactive means mostly below about 14%; further: read at 38.3 µM for the half of the compounds with a filed dose
HCMV inh – human cytomegalovirus inhibition | 4.5% of 410,000 active | activity change, negative = inhibition, % at 57.5 µM | HFF cells, HCMV-luciferase reporter, 72 h; stronger effect = lower value; in the data active means activity change below about -60%; inconclusive means no clear call, values can overlap the other calls; inactive means above about -39%
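Luciferase read-out from HCMV-luciferase-infected HFFs (MOI 1 PFU/cell) 72 h post infection at 37C; compounds added after 16 h cell attachment; activity normalized between buffer-only basal and Salinomycin (10uM) inhibitor controls.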
Pf growth 96h – P. falciparum growth inhibition at 96 hours; 6.9% of 320,000 active; AID 504834; P. falciparum luciferase reporter growth, 96 h; Potency, µM (series often up to 28.7 µM), hits mostly inhibitors
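Infected RBCs, 2% Hct / 0.05% parasitemia final; luciferase-reporter P. falciparum; cpd 96 h, 37 C, 5% CO2; luciferase detection reagent; luminescence.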
Of the large screens only hits and unclear results are named; the others gave an inactive call. The list is not random: actives were taken first. Their share in the collection is about 20%. Unless noted, the call rests on the fitted dose curve; in most records, active means well fitted inhibition curve with a large enough effect; inconclusive means small, poorly fitted or top-dose-only effect, or another doubt; inactive means no such curve, though single readings can be large or run the other way.

COc1ccc(Nc2oc(-c3ccc(OC)cc3)nc2C#N)cc1	Shiga inhibitor 105, Cycloheximide cs 50, Pf growth 96h inconclusive
O=C(Nn1cnc2ccccc2c1=O)c1ccc(Cl)c([N+](=O)[O-])c1	Pf growth 96h inconclusive
Cc1cccc(OCC(=O)Nc2nnc(-c3ccco3)s2)c1	Pf growth 96h 5.2µM
O=C(c1ccc(Cl)c([N+](=O)[O-])c1)N(Cc1ccc(Cl)cc1)C1CCS(=O)(=O)C1 (configuration not stated)	HCMV inh -60, Pf growth 96h inconclusive
O=C(OCC(=O)N1CCN(C(=O)c2ccco2)CC1)c1ccccc1C(=O)c1ccc(Cl)cc1	Pf growth 48h inconclusive, Pf growth 96h inconclusive
O=C1NC[C@H](c2ccccc2)N(CCCCC2CCCCC2)C1=O	none (no result: Shiga inhibitor, Pf growth 48h, Cycloheximide cs, Pf growth 96h)
O=C(Cc1ccc(Cl)cc1)Oc1cccc2cccnc12	Pf growth 96h 2.6µM (no result: HCMV inh)
CC(=O)Nc1ccc(NS(=O)(=O)c2ccc3[nH]c4c(c3c2)CCCCC4)cc1	none (no result: Shiga inhibitor, Pf growth 48h, Cycloheximide cs, Pf growth 96h)
COC(=O)c1ccc(CSc2nc3c(cnn3-c3ccc(Cl)cc3)c(=O)[nH]2)o1	Pf growth 96h 6.6µM
O=C(CCN1CCOCC1)Nc1cc(C(=O)Nc2ccc(Cl)cc2)ccc1N1CC2CC(C1)c1cccc(=O)n1C2 (configuration not stated)	Pf growth 48h 11.7µM, Pf growth 96h inconclusive
C=Cc1ccc(CN2C(=O)N(c3ccc(C)c(C)c3)S(=O)(=O)c3ccccc32)cc1	none (no result: Shiga inhibitor, Pf growth 48h, Cycloheximide cs, Pf growth 96h)
O=C(/C=C/c1ccc(O)c([N+](=O)[O-])c1)c1ccc2ccccc2c1	Pf growth 48h inconclusive, HCMV inh inconclusive, Pf growth 96h inconclusive
COc1ccc(NC(=O)C(=O)NCC(c2ccco2)N2CCc3ccccc3C2)cc1OC (configuration not stated)	Pf growth 48h 11.7µM, Pf growth 96h inconclusive (no result: Shiga inhibitor, Cycloheximide cs)
CO/N=C/CC(=O)c1cnc(-c2ccccc2)s1	Cycloheximide cs 18.8, HCMV inh inconclusive
C=CCCCCCCCCC(=O)N1CCN(c2cc3c(cc2F)c(=O)c(C(=O)O)cn3CC)CC1	Pf growth 48h inconclusive, Pf growth 96h inconclusive
COCC(C)NC(=O)c1cc(-c2cccc(OC)c2)on1 (configuration not stated)	Shiga inhibitor 81.3, Cycloheximide cs 28.3, Pf growth 96h inconclusive
CC(=O)N1CCN(Cc2nc(-c3cccc(Cl)c3)no2)CC1	Shiga inhibitor 43, Cycloheximide cs 18
CC(C)CCNC(=O)C1(O)c2ccccc2NC(=O)N1c1ccc(Cl)cc1 (configuration not stated)	Cycloheximide cs 10
Cc1ccnc(SCc2cn3c(C)cccc3n2)n1	Cycloheximide cs 26
Cc1ccccc1Cn1ccc(NC(=O)c2nn(C)cc2[N+](=O)[O-])n1	HCMV inh inconclusive
CCCc1nc(-c2cc3ccc(C)cc3[nH]c2=O)no1	Shiga inhibitor 59, Cycloheximide cs 23, HCMV inh inconclusive, Pf growth 96h 3.7µM
O=C(NNc1nc2c(F)cccc2s1)c1ccccc1	Pf growth 48h inconclusive
N#Cc1ccc(-c2csc(NC(=O)C3CC3)n2)cc1	none (no result: Pf growth 48h)
CC(=O)C1=C(c2ccc(Cl)cc2)N(C(C)=O)n2c(nnc2C2CCCCC2)S1	none (no result: Shiga inhibitor, Pf growth 48h, Cycloheximide cs, Pf growth 96h)
COc1ccc(-n2c(C)cc(C(=O)CN3CCC(C)CC3)c2C)cc1	Cycloheximide cs 36.8
CC(C)NC(=O)N1CCC(n2nccc2NC(=O)CCOc2ccccc2)CC1	none
CCOc1c2ccc(C(=O)NCCc3cccs3)cc2nn1CC	Shiga inhibitor 89, Cycloheximide cs 48
COc1cc(SC)ccc1C(=O)NC1CCCc2ccccc21 (configuration not stated)	HCMV inh inconclusive
Cc1ccc(C(=O)Nc2cccc(-c3nc4ccccc4o3)c2)c(Cl)c1	none (no result: Shiga inhibitor, Pf growth 48h, Cycloheximide cs, Pf growth 96h)
CC(=O)c1cccc(NS(C)(=O)=O)c1	none
Cc1cc(N=Cc2c(O)n(-c3ccc4c(c3)OCO4)c(=O)c3ccccc23)ccn1	HCMV inh -92
Cc1ccccc1S(=O)(=O)Nc1nc2ccccc2nc1N1CCOCC1	none
COc1ccc(NC(=S)NC(NC(=O)CF)C(Cl)(Cl)Cl)cc1[N+](=O)[O-] (configuration not stated)	Pf growth 96h inconclusive
Cc1c(C(=O)N2CCc3ccccc32)oc2ccccc12	Shiga inhibitor 69, Cycloheximide cs 55
COc1ccc(C(=O)NCC(c2cccs2)S(=O)(=O)c2ccc(F)c(C)c2)cc1 (configuration not stated)	none (no result: Shiga inhibitor, Pf growth 48h, Cycloheximide cs, Pf growth 96h)
CCc1ccc(NC(=S)Nc2cc(C(=O)O)ccc2N2CC3CC(C2)c2cccc(=O)n2C3)cc1 (configuration not stated)	Shiga inhibitor 70.0
C[C@@H]1CN([C@H](C)CO)C(=O)c2c(c3ccccc3n2C)-c2ccccc2CO[C@H]1CN(C)Cc1ccccc1	none (no result: Shiga inhibitor, Pf growth 48h, Cycloheximide cs, Pf growth 96h)
O=C(Nc1ccc2oc(-c3ccccc3)nc2c1)c1ccncc1	Pf growth 96h inconclusive
Cc1ccc(CNC(=O)c2cc3c(=O)n(C)c4ccccc4c3n2C)o1	Pf growth 96h 9.3µM (no result: Pf growth 48h)
O=c1c2c3c(sc2nnn1Cc1ccc(Br)cc1)CCCC3	none (no result: Shiga inhibitor, Pf growth 48h, Cycloheximide cs, Pf growth 96h)
CC(Sc1nncs1)C(=O)NC1CCCCC1C (configuration not stated)	none
C/C(=N\Nc1nc2ccccc2s1)c1ccc(Br)s1	Shiga inhibitor 41.4, Pf growth 48h inconclusive, Cycloheximide cs 18.5, Pf growth 96h inconclusive
COc1cc(SC)ccc1C(=O)Nc1ccc2c(c1)CCC2	Shiga inhibitor 96, Cycloheximide cs 31
COc1cc(OC)cc(C(=O)Nc2ccc3c(c2)OCCO3)c1	Cycloheximide cs 26, Pf growth 96h inconclusive (no result: Shiga inhibitor)
Cc1ccc(C)c(S(=O)(=O)N2CCN(C(C(=O)Nc3ccc(F)cc3)c3ccccc3)CC2)c1 (configuration not stated)	Pf growth 48h 13.1µM, HCMV inh inconclusive
CC(=O)Nc1cccc(NC(=O)c2oc3ccccc3c2C)c1	Shiga inhibitor 100, Cycloheximide cs 48 (no result: Pf growth 96h)
COc1ccc(S(=O)(=O)Nc2cccc3c2O[C@@H](CN(C)Cc2ccc(C(=O)O)cc2)[C@@H](C)CN([C@H](C)CO)C3=O)cc1	none (no result: Shiga inhibitor, Pf growth 48h, Cycloheximide cs, Pf growth 96h)
Cc1cccn2c(=O)cc(COc3cccc(NC(=O)Nc4cccc(Cl)c4)c3)nc12	none (no result: Shiga inhibitor, Pf growth 48h, Cycloheximide cs, Pf growth 96h)
COc1ccc(N(C(=O)C(C)C)S(=O)(=O)c2cccc3cccnc23)cc1	HCMV inh -67
CCc1ccc(-n2c(=O)c3c(C)c(C(=O)N(C)C)sc3n(Cc3ccccc3C#N)c2=O)cc1	none (no result: Shiga inhibitor, Pf growth 48h, Cycloheximide cs, Pf growth 96h)
c1ccn2c(SCc3cn4ccsc4n3)nnc2c1	Shiga inhibitor 54, Cycloheximide cs 40 (no result: Pf growth 96h)
Cc1ccc(C)c(S(=O)(=O)N2CCN(CC(=O)NC(C)c3ccccc3)CC2)c1 (configuration not stated)	Pf growth 48h inconclusive (no result: Shiga inhibitor, Cycloheximide cs)
CN(C)CCCN(C(=O)c1ccc(S(=O)(=O)N(C)C2CCCCC2)cc1)c1nc2ccc(F)cc2s1	Pf growth 48h inconclusive, Pf growth 96h inconclusive
COC(=O)C(CCCN1C(=O)c2ccccc2C1=O)(NC(C)=O)c1nn[nH]n1 (configuration not stated)	none
Cc1cc(O)c(C(C)C)cc1C1(c2cc(C(C)C)c(O)cc2C)OC(=O)c2ccccc21	Pf growth 48h 2.1µM, HCMV inh -103, Pf growth 96h 1.2µM
Cc1cccc(N(Cc2ccccc2)C(=O)C2CCN(C(=O)c3ccccc3C)CC2)c1	Pf growth 48h 11.7µM, Pf growth 96h 10.4µM (no result: Shiga inhibitor, Cycloheximide cs)
CCN1C(c2ccc(F)cc2)=CS/C1=C(/C#N)c1nnc2n1-c1ccccc1SC2	none (no result: Shiga inhibitor, Pf growth 48h, Cycloheximide cs, Pf growth 96h)
COc1cc(OC)cc(C(=O)NCCc2csc(-c3ccc(C(F)(F)F)cc3)n2)c1	none (no result: Shiga inhibitor, Pf growth 48h, Cycloheximide cs, Pf growth 96h)
CC(C)C(NC(=O)c1ccco1)C(=O)NCC(c1ccco1)N1CCCCC1 (configuration not stated)	Pf growth 48h inconclusive, Pf growth 96h 2.1µM
